Over roughly 9,900 sequences, “r (bound/input frequency ratio)” has its median near 0.7; the highest 2% begin near 6.5. The sample holds the highest values, similar sequences and a random draw of the others, so the mix is not that of the screen.
B1: ENSMUSG00000029028.179|Lrrc47|115:119 (ssRNA)
RNA: GGGAGUUCUACAGUCCGACGAUCGCUUCGAUAUCCGCAUGCUAACAGAUGCUUCGUGGACUGUGCCUCACACAUGGCCCUGCAGGCUCCAUGUCAGCGUGUCCCACUAUUCAUGUCCCAUCUCUGUGCAUCCUGACUGCGCACAUCCCAUCUCCGCAACACAACGCAUCUGUACCAGCACACAGCUGCCAUCCCUCGAGCCACAGUGCCUGGUCCUAAGGACCCAGCAGCUGCACAGAGGACUUGGUGGCCCCGUGCCUUGCCAUCUGGCUGAGAAGAGAACCAGACCCUCAGCCUUCCCCCUCUCUUGCGGUCGCACUAGUGUGGAAUUCUCGGGUGUCAAGG
B2: ENSMUSG00000058297.511|Spock2 (ssRNA)
RNA: GGGAGUUCUACAGUCCGACGAUCGCUUCGAUAUCCGCAUGCUAAGGAGGCAAAGUUGGUGAGAGUCCUGGGACAUCUUACCCCCAGUGUUCCACAGGAGUCGUGACCACGUGUGAUGGGUGGGCACAGGUCUGCCUUGCUCCAGCCCCCUCCCUUGGUUUCUGUUGGUACCCAUUUGGCUUUUAUCUGCUUUCUGCUUCACCACUAAGUGCGUAGGUGGGGUCUUUUGAUAUCGGCUCCCCAAAGCCCAAGCCCACAGCCCUAGGAGAGAACCAGGGGCCCAUCUUUGACACCUGGGCCAUCACUCUUGCGGUCGCACUAGUGUGGAAUUCUCGGGUGUCAAGG
B3: ENSMUSG00000090935.640|Synj2bp|188:194 (ssRNA)
RNA: GGGAGUUCUACAGUCCGACGAUCGCUUCGAUAUCCGCAUGCUAAGAAUAAAGUAUUUUCCUAGGACUACAUAGUUGGUAAAAGAGAAUCAUGAUUUAAACUCUGGACUAUGGAUGGCAGUAUCAGUAAUAUUCCCUCAUAGCUAGCAGUCCUCAUGCAAGGUCUCUGAACAAAAGCAACGUAUCACCUGCAAAUGCUUGGGUUUCAUCCCAUUCUUAUGGAGUGAGAUGACACACACCCAGCCAGCAACUCUGUCCUUCUAGGUAACUGGUUCAUGCUGAACCUUGAGAUUCACCACUGUCAGCUCUUGCGGUCGCACUAGUGUGGAAUUCUCGGGUGUCAAGG
B4: ENSMUSG00000032194.203|Kank2|47:51 (ssRNA)
RNA: GGGAGUUCUACAGUCCGACGAUCGCUUCGAUAUCCGCAUGCUACUGCACCUUUCUCUAACUGGGGUUCCUUUCUGGCCCCAGGAUCUCACACACGUUCGUGGGGGGAUUUUGUUGUUGUUUCUUUGUUUCUUUUCUUCAUAAAGAAGAAAAAGGAAACAACUUCUAGAUGUGCCUUGCGAUAGGGAGGACUUUGUCCUCUCAAGUCUCCCUGUCGUAUCCAGAUCACAGCUGAACCCACUGGGCCUUGGCGCCAAACCUCAGCAGGGCAGCAUUGAGACUCAUGGACUAAAGGAAAGUGUUCACUCUUGCGGUCGCACUAGUGUGGAAUUCUCGGGUGUCAAGG
B5: ENSMUSG00000004113.196|Cacna1b (ssRNA)
RNA: GGGAGUUCUACAGUCCGACGAUCGCUUCGAUAUCCGCAUGCUACUGGCUCCUCUGCUCAACCAAGUGCCUGAUCUCUGGCUCUGAGCAUCGUGGAUGAGGUACGGCCUCAGGAAGCAUCGGGUGGAUUGGGUGGGAGCUGCUCAGAGCAGCACGGGGGCUUGUGUCUUAGGGACAUUGACAGUGUCCAUCAGCAUGUCAGAGAAGCAGCUGUAGUGCCCGUGUUUCUCCCUGAGUCAUGGGUUCUGAAGAAGCCAGAGCGGCACAAUGCGUGCUUGCAUGAGGCACUUUCAGCCUUUUUAAAUCUCUUGCGGUCGCACUAGUGUGGAAUUCUCGGGUGUCAAGG
B6: ENSMUSG00000061578.342|Ksr2 (ssRNA)
RNA: GGGAGUUCUACAGUCCGACGAUCGCUUCGAUAUCCGCAUGCUAUGCCCUUAAGCUAGGGUCCUUCAAGCAUCCACAGACUUAGAGUGUGGUGGUAACAUGCUUGUAAUCCUGGCACUCUGGAGGCUGAGGCAGGAGGAUAACAAGUCUAGACUAUAUAUGAUUUCUGAGGGUCUGUUAGUGAAUAAGUACCUGGAUGACAUGGGACAAGUCCCAGCCUUCCCUGCUCCUGCGCUGCUCUUCCUCUUAUGGGAUAGGGUCUAGGUCAAAUGUCACCUCUUCACUCUUGCUCUUUCCUGACCUCCCUCUUGCGGUCGCACUAGUGUGGAAUUCUCGGGUGUCAAGG
B7: ENSMUSG00000028439.70|Fam219a|208:212 (ssRNA)
RNA: GGGAGUUCUACAGUCCGACGAUCGCUUCGAUAUCCGCAUGCUAAAGGCCAGGAGGCCAAAUGUAAGCGUUGGGUGAAGGGAUCACAGGGCCGGAAGGUUGGCCCCAGCCAGUGAAGCCAUGAAUCCCCCCCAAGCCCGGCUUGGAAAGGAAGGAAAGGGGUUUUGAGAAGAAAAGGAUCCAAGCAAUGGGGGCAGUUCUCACACCUCAGAGCCCCUCUCCCCAAACCCUGUGCCAGCCCAUAUACCUAUUACACAUUUCCCCUCAUCUCCAGAUGGGAAGCCUGGCAGCGCUGUCCAAAGGGACUCUUGCGGUCGCACUAGUGUGGAAUUCUCGGGUGUCAAGG
B8: ENSMUSG00000031028.479|Tub (ssRNA)
RNA: GGGAGUUCUACAGUCCGACGAUCGCUUCGAUAUCCGCAUGCUACUCCCAUGGUUCUGAGCAGGCGACUGUCAAGGAAGUGUGUUGUCAGUUCACUGGAGGAGGAGCUGAGAUGUGCACCCUUUUAAAUGAACAUGGGGUGGUGAUGGUGCCUUAACAAUCUUGACACUAAGGUGAAGCAAGCAAGUAAGGUGUGUGCCUCUGGGAAGACAGGAGUCGGAAGCCAAGGUGUGUGGCAACAGUCUGGAAGAGAGCUUUUGGUAAUCAUACCGUCUUCAGUGACAAGGCAACAAUGCUGUAAAGUGCUCUUGCGGUCGCACUAGUGUGGAAUUCUCGGGUGUCAAGG
B9: ENSMUSG00000031028.483|Tub (ssRNA)
RNA: GGGAGUUCUACAGUCCGACGAUCGCUUCGAUAUCCGCAUGCUAUGUCAAGGAAGUGUGUUGUCAGUUCACUGGAGGAGGAGCUGAGAUGUGCACCCUUUUAAAUGAACAUGGGGUGGUGAUGGUGCCUUAACAAUCUUGACACUAAGGUGAAGCAAGCAAGUAAGGUGUGUGCCUCUGGGAAGACAGGAGUCGGAAGCCAAGGUGUGUGGCAACAGUCUGGAAGAGAGCUUUUGGUAAUCAUACCGUCUUCAGUGACAAGGCAACAAUGCUGUAAAGUGGGUUUGUUUGGUUUUGUUUUUUCUCUCUUGCGGUCGCACUAGUGUGGAAUUCUCGGGUGUCAAGG
B10: ENSMUSG00000031028.479|Tub|35:40;147:153;184:190 (ssRNA)
RNA: GGGAGUUCUACAGUCCGACGAUCGCUUCGAUAUCCGCAUGCUACUCCCAUGGUUCUGAGCAGGCGACUGUCAAGGAACACACAUGUCAGUUCACUGGAGGAGGAGCUGAGAUGUGCACCCUUUUAAAUGAACAUGGGGUGGUGAUGGUGCCUUAACAAUCUUGACACUAAGGUGAAGCAAGCAAGUAAGCACACACCCUCUGGGAAGACAGGAGUCGGAAGCCAAGCACACACGCAACAGUCUGGAAGAGAGCUUUUGGUAAUCAUACCGUCUUCAGUGACAAGGCAACAAUGCUGUAAAGUGCUCUUGCGGUCGCACUAGUGUGGAAUUCUCGGGUGUCAAGG
B11: ENSMUSG00000031028.478|Tub (ssRNA)
RNA: GGGAGUUCUACAGUCCGACGAUCGCUUCGAUAUCCGCAUGCUACUCUUUCUCCCAUGGUUCUGAGCAGGCGACUGUCAAGGAAGUGUGUUGUCAGUUCACUGGAGGAGGAGCUGAGAUGUGCACCCUUUUAAAUGAACAUGGGGUGGUGAUGGUGCCUUAACAAUCUUGACACUAAGGUGAAGCAAGCAAGUAAGGUGUGUGCCUCUGGGAAGACAGGAGUCGGAAGCCAAGGUGUGUGGCAACAGUCUGGAAGAGAGCUUUUGGUAAUCAUACCGUCUUCAGUGACAAGGCAACAAUGCUGUCUCUUGCGGUCGCACUAGUGUGGAAUUCUCGGGUGUCAAGG
B12: ENSMUSG00000031028.480|Tub (ssRNA)
RNA: GGGAGUUCUACAGUCCGACGAUCGCUUCGAUAUCCGCAUGCUAUGGUUCUGAGCAGGCGACUGUCAAGGAAGUGUGUUGUCAGUUCACUGGAGGAGGAGCUGAGAUGUGCACCCUUUUAAAUGAACAUGGGGUGGUGAUGGUGCCUUAACAAUCUUGACACUAAGGUGAAGCAAGCAAGUAAGGUGUGUGCCUCUGGGAAGACAGGAGUCGGAAGCCAAGGUGUGUGGCAACAGUCUGGAAGAGAGCUUUUGGUAAUCAUACCGUCUUCAGUGACAAGGCAACAAUGCUGUAAAGUGGGUUUGCUCUUGCGGUCGCACUAGUGUGGAAUUCUCGGGUGUCAAGG
B13: ENSMUSG00000031028.482|Tub|17:22;129:135;166:172 (ssRNA)
RNA: GGGAGUUCUACAGUCCGACGAUCGCUUCGAUAUCCGCAUGCUAGGCGACUGUCAAGGAACACACAUGUCAGUUCACUGGAGGAGGAGCUGAGAUGUGCACCCUUUUAAAUGAACAUGGGGUGGUGAUGGUGCCUUAACAAUCUUGACACUAAGGUGAAGCAAGCAAGUAAGCACACACCCUCUGGGAAGACAGGAGUCGGAAGCCAAGCACACACGCAACAGUCUGGAAGAGAGCUUUUGGUAAUCAUACCGUCUUCAGUGACAAGGCAACAAUGCUGUAAAGUGGGUUUGUUUGGUUUUGUUCUCUUGCGGUCGCACUAGUGUGGAAUUCUCGGGUGUCAAGG
B14: ENSMUSG00000031028.481|Tub (ssRNA)
RNA: GGGAGUUCUACAGUCCGACGAUCGCUUCGAUAUCCGCAUGCUAUGAGCAGGCGACUGUCAAGGAAGUGUGUUGUCAGUUCACUGGAGGAGGAGCUGAGAUGUGCACCCUUUUAAAUGAACAUGGGGUGGUGAUGGUGCCUUAACAAUCUUGACACUAAGGUGAAGCAAGCAAGUAAGGUGUGUGCCUCUGGGAAGACAGGAGUCGGAAGCCAAGGUGUGUGGCAACAGUCUGGAAGAGAGCUUUUGGUAAUCAUACCGUCUUCAGUGACAAGGCAACAAUGCUGUAAAGUGGGUUUGUUUGGUCUCUUGCGGUCGCACUAGUGUGGAAUUCUCGGGUGUCAAGG
B15: ENSMUSG00000031028.482|Tub (ssRNA)
RNA: GGGAGUUCUACAGUCCGACGAUCGCUUCGAUAUCCGCAUGCUAGGCGACUGUCAAGGAAGUGUGUUGUCAGUUCACUGGAGGAGGAGCUGAGAUGUGCACCCUUUUAAAUGAACAUGGGGUGGUGAUGGUGCCUUAACAAUCUUGACACUAAGGUGAAGCAAGCAAGUAAGGUGUGUGCCUCUGGGAAGACAGGAGUCGGAAGCCAAGGUGUGUGGCAACAGUCUGGAAGAGAGCUUUUGGUAAUCAUACCGUCUUCAGUGACAAGGCAACAAUGCUGUAAAGUGGGUUUGUUUGGUUUUGUUCUCUUGCGGUCGCACUAGUGUGGAAUUCUCGGGUGUCAAGG
B16: ENSMUSG00000031028.484|Tub (ssRNA)
RNA: GGGAGUUCUACAGUCCGACGAUCGCUUCGAUAUCCGCAUGCUAGGAAGUGUGUUGUCAGUUCACUGGAGGAGGAGCUGAGAUGUGCACCCUUUUAAAUGAACAUGGGGUGGUGAUGGUGCCUUAACAAUCUUGACACUAAGGUGAAGCAAGCAAGUAAGGUGUGUGCCUCUGGGAAGACAGGAGUCGGAAGCCAAGGUGUGUGGCAACAGUCUGGAAGAGAGCUUUUGGUAAUCAUACCGUCUUCAGUGACAAGGCAACAAUGCUGUAAAGUGGGUUUGUUUGGUUUUGUUUUUUCUUUCUCUCUCUUGCGGUCGCACUAGUGUGGAAUUCUCGGGUGUCAAGG

Molecular target: TDP-43 (Homo sapiens, UniProt Q13148 1-414)
Sequence (Q13148 whole entry): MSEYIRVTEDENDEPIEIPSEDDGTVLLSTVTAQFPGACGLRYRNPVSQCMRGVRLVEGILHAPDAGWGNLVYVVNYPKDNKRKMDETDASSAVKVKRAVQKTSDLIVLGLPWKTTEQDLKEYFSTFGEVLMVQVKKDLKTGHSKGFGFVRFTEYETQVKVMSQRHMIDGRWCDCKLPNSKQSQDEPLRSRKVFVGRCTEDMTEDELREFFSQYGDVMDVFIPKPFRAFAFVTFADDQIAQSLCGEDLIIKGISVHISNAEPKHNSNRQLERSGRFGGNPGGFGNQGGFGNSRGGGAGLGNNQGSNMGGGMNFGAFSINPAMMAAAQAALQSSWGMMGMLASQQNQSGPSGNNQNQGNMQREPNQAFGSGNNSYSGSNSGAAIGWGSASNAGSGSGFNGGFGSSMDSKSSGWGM
Test: RNA Bind-n-Seq with designed 260-mer pool; 25 mM Tris-HCl, 150 mM KCl, 3 mM MgCl2, BSA (printed 500 mg/mL), 20 units/mL SUPERase IN; pH not stated; 500 nM RNA pool, 1 h, 4 C; TDP-43 5, 50, 500 nM; high values mean tight binding
Conditions: protein: recombinant; tags: SBP (GST cleaved off with PreScission; pGEX-GST-SBP)
Procedure, shortened: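 In 25 mM Tris-HCl, 150 mM KCl, 3 mM MgCl2, BSA and SUPERase IN, 500 nM of an in vitro-transcribed 260-nt 3′ UTR oligo pool was incubated for 1 h at 4 °C with SBP-tagged TDP-43 (5, 50 or 500 nM) captured on streptavidin beads. RNA remaining after washes was biotin-eluted, reverse transcribed, PCR-amplified and sequenced. Binding, R, is the bound-sample abundance of each oligo, normalized to mapped reads, divided by its abundance in input. Each duplicate used a separate, independent protein batch.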

Binder | binding signal
B1 | 0.745 R (bound/input frequency ratio)
B2 | 1.02 R (bound/input frequency ratio)
B3 | 0.142 R (bound/input frequency ratio)
B4 | 0.294 R (bound/input frequency ratio)
B5 | 1.41 R (bound/input frequency ratio)
B6 | 0.306 R (bound/input frequency ratio)
B7 | 0.319 R (bound/input frequency ratio)
B8 | 6.66 R (bound/input frequency ratio)
B9 | 3.98 R (bound/input frequency ratio)
B10 | 0.829 R (bound/input frequency ratio)
B11 | 2.52 R (bound/input frequency ratio)
B12 | 6.51 R (bound/input frequency ratio)
B13 | 1.47 R (bound/input frequency ratio)
B14 | 5.19 R (bound/input frequency ratio)
B15 | 6.54 R (bound/input frequency ratio)
B16 | 4.79 R (bound/input frequency ratio)

— publication PMC12864922, “TDP-43 directly inhibits mRNA accumulation in neurites through modulation of mRNA stability”
